# Reference: PubChem BioAssay AID651784 (National Center for Advancing Translational Sciences (NCATS), 2012)
# Records with an inconclusive call do not appear. Calls of active or inactive are those of the source. The call rests on the fitted dose curve; in most records, active means well fitted inhibition curve with a large enough effect; inconclusive means small, poorly fitted or top-dose-only effect; inactive means no such curve, though single readings can be large or run the other way.
# Experiment: Acumen qHTS Assay for Inhibitors of the mTORC1 Signaling Pathway in MEF (Tsc2-/-, p53-/-) Cells: Hit Validation;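 further: phospho-rpS6 Ser235/236 immunofluorescence normalized to propidium iodide cell count; nearly all actives have a fitted effect of over 65% in size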;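 on activity change, negative = inhibition: cells exposed to compound for 24 hours; plate controls were DMSO for no effect and 7.5 nM rapamycin control for full effect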
# Settings: Acumen imaging; activity change, negative = inhibition: at 37.3 µM (top of the series)
# Potency means the concentration at half of the fitted maximal effect.
SMILES,"activity change, negative = inhibition",Potency
Cc1nn(C(C)C(=O)NC2CCCCC2)c(=O)c2c1sc1ccccc12 (stereo not drawn),-2.94%,–
CCN(CC)CCNC(=O)c1cc(-c2ccc(Br)s2)nc2ccccc12,–,11.7 µM (active)
COc1ccccc1CNC(=O)CCCn1c(=O)c2cccn2c2ccccc21,-1.89%,–
CCS(=O)(=O)c1ncc(Cl)c(C(=O)Nc2ccc(S(=O)(=O)N(C)c3ccccc3)cc2)n1,–,1.47 µM (active)
COc1ccc(C2=NS(=O)(=O)N(C)C(C(=O)Nc3ccc(OC(F)(F)F)cc3)=C2)cc1,2.76%,–
Cc1ccc(NC(=O)Nc2cccs2)c(C)c1,-40.4%,–
CCCN1C(=O)C(Cc2nc3ccccc3c(=O)n2CC)c2ccccc21 (stereo not drawn),-1.87%,–
Cc1ccc(-c2nnn(CC(=O)N(CC(=O)NCCC(C)C)c3ccc(F)cc3)n2)cc1,20.3%,–
CCCCS(=O)(=O)c1oc(-c2cccs2)nc1S(=O)(=O)c1ccccc1,–,2.07 µM (active)
Cc1ccc(NC(=O)COc2ccc(-c3nn(C)c(=O)c4ccccc34)cc2)c(C)c1,-44.6%,–
CCN(CC)CCOC(=O)c1ccc(NC(=O)c2nn(-c3ccc(C)cc3)c(=O)c3c2c2ccccc2n3C)cc1,–,4.14 µM (active)
COc1ccc(-c2nc(CCNC(=O)c3c(F)cccc3Cl)cs2)cc1,-0.104%,–
Cc1cc(-c2ccc(S(=O)(=O)Nc3cccc(C)c3C)s2)on1,–,4.14 µM (active)
O=C(NCC1CCN(Cc2cccc(Cl)c2)CC1)Nc1ccc(F)c(Cl)c1,–,9.27 µM (active)
COc1ccc(-c2ccc(CCC(=O)O)n2-c2ccccc2O)cc1,-2.33%,–
Cc1ccc(-n2c(=O)c3ccc(C(=O)NCc4ccco4)cc3n(Cc3ccc(Cl)cc3)c2=O)cc1,–,9.27 µM (active)
CCCCS(=O)(=O)c1oc(-c2cccs2)nc1S(=O)(=O)c1ccc(F)cc1,–,3.69 µM (active)
COc1ccccc1N1CCN(C(=O)c2cnc(N3CCCCC3)c3ccccc23)CC1,–,0.927 µM (active)
COc1ccc(CCN2C(=O)c3[nH]nc(-c4ccccc4O)c3C2c2cccc(OC)c2)cc1 (stereo not drawn),–,5.85 µM (active)
O=C(CS(=O)(=O)c1cccc2nsnc12)NCc1ccc(Cl)cc1,10.4%,–
Cc1ccc(OCC(O)Cn2c(=N)n(CCN3CCCCC3)c3ccccc32)cc1 (stereo not drawn),–,10.4 µM (active)
CCOc1ccccc1Nc1nc(-c2cccc(Cl)c2)c2c(n1)-c1ccccc1OC2,-15.1%,–
Cc1c(Cl)cccc1-c1ccc(C(=O)Nc2ccc3oc(-c4cccnc4)nc3c2)o1,-39.9%,–
